# Measured values as given in PubChem BioAssay (NCATS).
# Records with an inconclusive call do not appear. Active and inactive are the calls of the source. The call rests on the fitted dose curve; in most records, active means well fitted inhibition curve with a large enough effect; inconclusive means small, poorly fitted or top-dose-only effect; inactive means no such curve, though single readings can be large or run the other way.
# Molecular target: Retinal dehydrogenase 2 (Homo sapiens) (UniProt O94788)
# Experiment: qHTS for Inhibitors of the Aldehyde Dehydrogenase Family (ALDH1A2) Confirmation screens (AID 2061314); further: nearly all actives have a fitted effect of over 65% in size
# Conditions: ALDH1A2 enzyme inhibition qHTS confirmation; series mostly up to 45.9 µM; activity, negative = inhibition: at the top concentration
# On the % scale 0 is the no-effect control and ±100 the full control effect; potency means the concentration at half of the fitted maximal effect.
SMILES,Potency,"activity, negative = inhibition"
O=C(O)CN1C(=O)/C(=C/c2ccc(-c3cccc(Cl)c3)o2)SC1=S,22.5 µM (active),–
CC(=O)c1c(C)n(-c2cccc(C)c2)c2ccc(OC(=O)COc3ccccc3)cc12,–,-11.8% (inactive)
CCOC(=O)c1c(C)n(-c2ccc(OC)cc2)c2ccc(OC(=O)COc3ccccc3)cc12,–,-8.13% (inactive)
CN1CCN(c2ccc(NC(=O)CN(C)Cc3c(O)ccc4ccccc34)cc2)CC1,7.12 µM (active),–
COc1cccc(CNC(=O)c2ccc3c(c2)sc2nc(-c4ccccc4)cn23)c1OC,–,-10.9% (inactive)
O=C1Cc2cc(S(=O)(=O)N3CCN(c4ccc(F)cc4)CC3)ccc2N1,–,-14.8% [at 86.5 µM] (inactive)
CCOC(=O)C1CCN(C(=O)C(C)(C)NC(=O)Nc2ccc(N(C)C)cc2)CC1,12.7 µM (active),–
CC(=O)N1CCN(c2ccc(NCc3ccc4c(c3)OCO4)cc2)CC1,8.96 µM (active),–
Cc1nc(C(C)Nc2ncnc3ccc(-c4ccc5c(c4)OCO5)cc23)cs1 (configuration not stated),–,-16.5% (inactive)
COc1ccc(C2=NN(CC(=O)NCCc3ccc(OC)c(OC)c3)C(=O)CC2)cc1,–,-2.35% (inactive)
O=C(O)c1ccc2c(c1)C(=O)N(CCc1ccc(O)cc1)C2=O,–,-9.92% (inactive)
COc1ccc(-n2c(C)c(C(C)=O)c3cc(OC(=O)c4ccc(C)cc4)ccc32)cc1,–,-10.8% (inactive)
COc1ccc(C2Nc3ccccc3C(=O)N2Cc2ccco2)cc1COc1ccc(N)cc1 (configuration not stated),4.49 µM (active),–
O=C1Cc2cc(S(=O)(=O)N3CCNCC3)ccc2N1,17.9 µM (active),–
CN(C)c1cccc(-c2cnc(N3CCC(c4ncc[nH]4)CC3)s2)c1,–,-147% (inactive)
Cc1ccc(C(=O)NCC(c2ccc3c(c2)OCO3)N2CCN(c3ccc(F)cc3)CC2)cc1 (configuration not stated),–,-15.5% (inactive)
O=S1(=O)N=C(Oc2cccc3ccccc23)c2ccccc21,12.7 µM (active),–
COc1ccc(Cl)cc1C(=O)NCc1nnc2cc(-c3nc(C)no3)ccn12,–,2.34% (inactive)
COc1ccc(C2=Nn3c(nnc3-c3ccccc3OC)SC2)cc1OC1CCCC1,6.34 µM (active),–
Cc1ccc(CCN2C(=O)c3ccc(C(=O)O)cc3C2=O)cc1,–,0.817% (inactive)
CC(=O)N1CCN(c2ccc(NCc3ccc(Br)o3)cc2)CC1,12.7 µM (active),–
CC(=O)Nc1sc2c(c1-c1csc3ccccc13)CCNC2,15.9 µM (active),–
